# Screening data as filed in PubChem.
# Most compounds without a hit are left out; they make up all but 19% or so of the library.
# SW480 rerep = DNA re-replication induction in SW480 cells. actives 1.8% (n = 340,000). Potency, µM (titrated, usually from 46.1 µM), without a hit: at the top dose re-replication activation, usual class: activators. SW480 DNA re-replication, Hoechst DNA content imaging, 48 h; further: potency means the concentration at half of the fitted maximal effect; % of control where 0% means no effect; nearly all actives have a fitted effect of over 55% in size
#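 SW480 cells exposed to compounds for 48 hr at 37 C, 5% CO2, then Hoechst-stained 40 min. Nuclear DNA content imaged by fluorescence scanning (405 nm excitation, 500-530 nm emission); re-replication scored as increased high-intensity nuclei.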
# TDP1 cell noCPT = qHTS for Inhibitors of human tyrosyl-DNA phosphodiesterase 1 (TDP1): qHTS in cells in absence of CPT | AID 686978, 2013 | DT40 Tdp1-/- hTDP1 cells, no CPT, ATP luminescence, 48 h | Potency, µM (highest dose often 46.2 µM), without a hit: at the top dose activity change, negative = growth inhibition, usual class: inhibitors | actives 15% (n = 420,000); further: potency means the concentration at half of the fitted maximal effect; on the % scale 0 is the no-effect control and ±100 the full control effect; nearly all actives have a fitted effect of over 55% in size
#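 Cells were dispensed at 400 per well, compounds added by pin tool, plates incubated ≥48 hr at 37 °C, then CellTiter-Glo added for 30 min at room temperature before luminescence reading. Line: DT40 Tdp1-/- complemented with hTDP1; camptothecin omitted.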
# MCF10A rereplic = induces DNA re-replication in MCF 10a normal breast cells; MCF 10A DNA re-replication, Hoechst nuclear intensity, 48 h; Potency, µM (series often up to 46.1 µM), inactives show at the highest dose activity, positive = re-replication, hits mostly activators; actives 2.9% (n = 350,000); further: potency means the concentration at half of the fitted maximal effect; % of control where 0% means no effect; nearly all actives have a fitted effect of over 50% in size
# BCR signal inh = chronic active BCR signaling inhibition | actives 0.05% (n = 340,000) | AID 493014 | ABC-DLBCL IkBa-CBG/CBR reporter, luminescence ratio, 4 h | Potency, µM (top dose mostly 46.1 µM), for the others: at the top dose activity change, negative = inhibition, usual class: inhibitors; active means well fitted inhibition curve with a large enough effect in the signal ratio, with a control signal flat, not every such curve was filed as active; inconclusive means small, poorly fitted or top-dose-only effect, or effect the other way, or a change in a side signal; the % refers to the signal ratio;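 further: potency means the concentration at half of the fitted maximal effect; plate controls were basal doxycycline-induced cells for no effect and cells given 10 µM MG132 for full effect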
#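 Doxycycline induced both beetle luciferases in TMD8 lymphoma cells; IKK-driven degradation limits the IkappaBalpha-fused green signal, while red luminescence normalises for cell number and nonspecific effects. Compounds tested up to 46 uM, 4 hrs.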
# TDP1 cell CPT = growth inhibition of DT40 Tdp1-/-;hTDP1 cells with camptothecin (screen for TDP1 inhibitors) | chicken DT40 Tdp1-/-;hTDP1 cells + 20 nM CPT, ATP luminescence, 48 h | Potency, µM (top dose mostly 46.2 µM), inactives show at the highest dose activity change, negative = growth inhibition, usual class: inhibitors | actives 12% (n = 420,000) | AID 686979; further: potency means the concentration at half of the fitted maximal effect; on the % scale 0 is the no-effect control and ±100 the full control effect; nearly all actives have a fitted effect of over 55% in size
#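 Chicken DT40 Tdp1-/- cells stably complemented with human TDP1 were seeded at 400 cells/well in medium containing 20 nM camptothecin, exposed to pin-transferred compounds, and grown at 37 °C for at least 48 hr. Viability was read as ATP luminescence.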
# IL-1B inflam inh = inflammasome signaling inhibition, IL-1 beta readout; actives 4.7% (n = 360,000); AID 743279; THP-1 LPS/ATP IL-1B secretion, AlphaLISA, 16 h; active compounds read low; activity change, % at 57.5 µM; in the data active means activity change below about -50%; inconclusive means mostly about -30% to -49%; further: on the % scale 0 is the no-effect control and ±100 the full control effect
#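 Secreted IL-1B measured by AlphaLISA bead assay after 16 h compound exposure of THP-1 cells; compounds (final up to 57.5 uM) added 1 h before LPS (250 ng/mL) and ATP (1.25 mM) stimulation; lower signal means less secretion.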
# Active calls of the source: *; ? = inconclusive; nt = no result shown; [ ] = dose if it differs, or a comment. Unless noted, the call rests on the fitted dose curve; in most records, active means well fitted curve in the direction sought with a large enough effect; inconclusive means small, poorly fitted or top-dose-only effect, or another doubt; inactive means no such curve, though single readings can be large; an effect the other way counts as inactive or inconclusive.
SMILES,SW480 rerep,TDP1 cell noCPT,MCF10A rereplic,BCR signal inh,TDP1 cell CPT,IL-1B inflam inh
O=C(NCCc1ccccc1)c1cnc2sc(N3CCCCCC3)nn2c1=O,nt,13µM*,nt,nt,?,nt
O=C(NCCNc1ccc([N+](=O)[O-])cc1C(F)(F)F)c1ccccc1F,-4.1%,?,-10.8%,1.3%,?,?
Cc1cccc(N2C(=O)CC(Sc3nc(C)cc(C)n3)C2=O)c1 (stereo not drawn),-4.5%,?,8.7%,-2.2%,?,25.9
Cc1ccc(S(=O)(=O)N2CCCCC2)cc1NC(=O)c1cc2ccccc2o1,-10.4%,?,19.2%,0.0%,?,-4.1
CCN(Cc1ccccc1)C(c1ccc(Cl)cc1)c1nnnn1C(C)(C)C (stereo not drawn),-0.1%,?,?,4.3%,25.9µM*,0.0
CC(=O)Nc1ccc(-c2ccnc3c2CC(C)(C(=O)Nc2ccc(Cl)cc2)O3)cc1 (stereo not drawn),nt,-24.1%,nt,nt,?,-53.1*
CCc1ccc(-c2cc(C)no2)cc1S(=O)(=O)N1CCN(c2ccc(C(C)=O)cc2)CC1,?,18.4µM*,?,9.5%,?,-17.1
O=C(Oc1cccc2c(O)cccc12)c1ccco1,15.7%,11.6µM*,-0.2%,nt,20.6µM*,25.5
O=C(N/N=C/c1ccccc1F)c1cccc2ccccc12,-0.3%,?,9.1%,2.9%,?,36.9
Cc1ccc(S(=O)(=O)N2CCCCC2)cc1NC(=O)CCNC(=O)c1ccc([N+](=O)[O-])cc1,?,16.4µM*,1.7%,1.7%,23.1µM*,8.0
O=C(c1ccco1)N1C(=O)c2cccc3cccc1c23,21.2%,18.4µM*,?,-1.2%,11.6µM*,0.0
Cc1cccn2c(=O)c3cc(C(=O)N(C)C)n(C)c3nc12,-7.3%,?,23.9%,-10.0%,-15.3%,13.9
O=C(NCCN1CCOCC1)c1ccccc1N1C(=O)[C@@H]2Cc3c([nH]c4ccccc34)C(c3ccc(F)cc3)N2C1=O (stereo partly drawn),5.9%,?,29.6%,?,14.6µM*,8.2
COc1ccc(C(CCNCc2ccc(N(C)C)cc2)c2ccccc2)cc1 (stereo not drawn),18.4µM*,20.6µM*,?,-7.7%,20.6µM*,-101.1*
C[C@@]12C(=O)Nc3ccccc3C(=O)N1[C@H]1c3cc(Cl)ccc3OC[C@@H]1[C@@H]2c1ccccc1,?,?,7.31µM*,-0.2%,?,?
O=C(N/N=C/c1ccc(F)cc1)c1ccccc1,-6.0%,-6.4%,-7.0%,?,3.3%,-26.9
Cc1nn(-c2ccccc2)nc1C(=O)Nc1nnc(C(F)(F)F)s1,-19.3%,?,?,-2.6%,?,nt
COc1ccc(NC(=O)Nc2nnc(N3CCCCCC3)s2)c(OC)c1,nt,18.4µM*,nt,nt,?,nt
COc1cccc(Oc2cc(Cl)nc(N)n2)c1,-1.8%,5.2%,1.0%,?,16.5%,14.8
CC(C)(C)OC(=O)N1CCC(c2c(C(=O)N3CCN(c4ccccc4F)CC3)cnn2-c2ccccc2Cl)CC1,nt,16.4µM*,nt,nt,18.4µM*,nt
CSc1nc2n(n1)C(c1cccs1)C1=C(CCCC1=O)N2 (stereo not drawn),0.5%,-3.7%,2.8%,10.0%,4.5%,15.0
CC1(O)CC(c2ccc(Cl)cc2)=NN1C(=O)c1ccc(Cl)cc1 (stereo not drawn),?,16.4µM*,11.6µM*,?,10.3µM*,-8.9
COc1cc(/C=N/NC(=O)c2ccccn2)ccc1OC(=O)c1cccs1,1.0%,-1.2%,?,?,12.2%,-0.1
COc1ccc(-n2nnnc2S(=O)(=O)CC(=O)N2CCCCC2)cc1,16.0%,1.46µM*,7.31µM*,?,2.59µM*,-109.7*
CCOC(=O)c1cc2c(OC)ccc(OC)c2n1CC(=O)c1ccccc1,?,?,23.1µM*,0.3%,?,18.6
SMILES,SW480 rerep,TDP1 cell noCPT,MCF10A rereplic,BCR signal inh,TDP1 cell CPT,IL-1B inflam inh
COc1cc(C(CC(=O)NCc2ccc(F)cc2)N2Cc3ccccc3C2=O)cc(OC)c1OC (stereo not drawn),nt,16.4µM*,nt,nt,?,nt
CN1CCN(C(CNC(=O)c2cccc(F)c2)c2ccc3c(c2)OCO3)CC1 (stereo not drawn),nt,-4.1%,nt,nt,-10.7%,nt
C/C(=N\NC(=O)CSCc1ccc([N+](=O)[O-])cc1)c1ccccc1,0.6%,16.4µM*,-0.6%,-14.7%,?,?
COc1cc2c(cc1OC)CN(C(=O)CSC1=NCCS1)CC2,nt,20.6µM*,nt,nt,?,-3.1
CNC(=O)[C@H]1O[C@@H](n2cnc3c(N)ncnc32)[C@H](O)[C@@H]1O,nt,-10.6%,nt,nt,-1.2%,nt
CC1(C)N=C(N)N=C(N)N1c1ccc(Cl)cc1,nt,0.335µM*,nt,nt,?,nt
CNc1nc(Nc2ccc(C(C)=O)cc2)nc(OC(C(F)(F)F)C(F)(F)F)n1,-1.9%,23.1µM*,?,-1.3%,?,-58.0*
C/C(=N\NC(=O)c1ccccc1F)c1ccc2c(c1)Nc1ccccc1S2,?,23.1µM*,25.2%,?,5.8µM*,?
CC1Cc2ccccc2N1S(=O)(=O)c1cccc(C(=O)NCc2ccco2)c1 (stereo not drawn),12.5%,-25.8%,8.1%,-0.2%,-13.5%,-0.7
Cc1cc(C)c2c(N)c(C(=O)c3ccccc3)oc2n1,-7.0%,-1.1%,?,nt,-2.7%,3.8
COc1ccc(CN(C)CCCn2cnc3c(OC)ncnc32)cc1OC,nt,7.8%,nt,nt,2.4%,8.3
O=C(Nc1ccc(Cl)c(C(F)(F)F)c1)c1ccco1,15.4%,?,?,?,-20.6%,?
CCOC(=O)c1ccc(-c2ccc(/C=C(\C#N)C(=O)NCC3CCCO3)o2)cc1 (stereo not drawn),5.1%,23.1µM*,14.4%,0.1%,20.6µM*,0.0
CC(=O)N1c2ccc(S(=O)(=O)NCCC(=O)Nc3ccc(Br)c(C)c3)cc2CC1C (stereo not drawn),nt,5.17µM*,nt,nt,8.2µM*,nt
CCN(Cc1ccccc1)S(=O)(=O)c1ccccc1Br,-15.9%,?,?,4.2%,?,17.8
COc1ccc(N2CCN(c3ccc4nnc(CCC(=O)Nc5ccc(C)cc5)n4n3)CC2)cc1,-13.0%,23.1µM*,5.4%,-5.6%,?,41.2
CC(=O)c1ccc(NC(=O)CC23CC4CC(C2)CC(n2nnc(C)n2)(C4)C3)cc1,-13.0%,13µM*,?,-5.0%,?,-12.3
Cc1csc(SCCn2c(N3CCN(c4ccccc4)CC3)nc3c2c(=O)[nH]c(=O)n3C)n1,-4.7%,25.9µM*,?,-0.6%,16.4µM*,-4.0
